# Experimental data from PubChem BioAssay.
# The source made the active and inactive calls. Unless noted, the rule behind the calls is not given here.
# Experiments:
# [1] = compounds binding Alexa647 anti-His antibody – biochemical, small-molecule microarray, 635 nm fluorescence, artefact control for SMM control protein annotation, primary screen (AID 1128); details: higher = more signal;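 note: score merges feature fluorescence with signal-to-noise for each printed compound spot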
# [2] = system: Human papillomavirus type 1a E7 protein (residues 1-88); assay: HPV1a E7 small-molecule binders, primary screen, biochemical, small-molecule microarray, residues 1-88, 635 nm (AID 1129); details: small-molecule microarray binding, fluorescence 635 nm; higher = more signal
# [3] = target: Focal adhesion kinase 1 (Homo sapiens) (UniProt Q05397); assay: PTK2 protein binding on printed compound slides – biochemical, small-molecule microarray, 635/667 nm fluorescence, BSA, DTT, primary screen (AID 1130); details: 635 nm fluorescence, higher = more signal;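 note: composite of spot emission at 667 nm and signal to noise over triplicate slides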
# [4] = system: Fibrinogen (Alexa647-labelled); assay: Alexa647-fibrinogen binding to printed small molecules – biochemical, small-molecule microarray, 635/667 nm fluorescence, artefact control for SMM control-protein annotation, profiling panel (AID 1131); details: fibrinogen-A647 binding fluorescence, higher = more signal;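 note: z-score merges 667 nm fluorescence with per-spot signal-to-noise over triplicate slides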
# [5] = target: Follistatin (Homo sapiens) (UniProt P19883); assay: FST protein binding to printed compounds – biochemical, small-molecule microarray, 635/667 nm fluorescence, primary screen (AID 1132); details: 635 nm fluorescence, higher = more signal
# [6] = target: Fibroblast growth factor 2 (Homo sapiens) (UniProt P09038); assay: basic fibroblast growth factor binding to printed compounds – biochemical, small-molecule microarray, 635/667 nm fluorescence, primary screen (AID 1133); details: FGF2, fluorescence 635/667, higher = more signal
# [7] = JC-1 mitochondrial potential readout, lung cancer cells – cell-based, A549, JC-1 fluorescence, basal, 24 h, 100 nL, profiling panel (AID 1138); details: higher = more signal;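 note: A549 lung adenocarcinoma cells under basal conditions with no added stimulus; test concentration not given here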
# Lefty1 = Lefty1 protein binding to printed compounds – biochemical, small-molecule microarray, 635/667 nm fluorescence, primary screen (AID 1139); details: fluorescence 635/667, higher = more signal
# [8] = system: wheat germ agglutinin (Triticum aestivum), Alexa647-labelled; assay: Alexa647-WGA lectin binding to printed small molecules – biochemical, small-molecule microarray, 635/667 nm fluorescence, artefact control for SMM control-protein annotation, profiling panel (AID 1140); details: WGA-A647 binding, 635 nm fluorescence, higher = more signal;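 note: score merges 667 nm feature emission with signal to noise over triplicate slides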
# [9] = target: Luciferin 4-monooxygenase (Photinus pyralis) (UniProt P08659); assay: inhibition of purified Photinus pyralis luciferase – biochemical, luminescence, purified enzyme, 2006 set, primary screen (AID 1141); details: purified firefly luciferase, SteadyGlo luminescence, 30 min; higher = more signal, called active from +8 up or from −8 down;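 note: cell-free assay with purified firefly luciferase at 100 ng per well in PBS; test concentration not given here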
# [10] = system: Wnt5a (protein binding on small-molecule microarray); assay: small molecules binding Wnt5a protein – biophysical, small-molecule microarray, 635/667 nm fluorescence, primary screen (AID 1142); details: 635 nm fluorescence, higher = more signal;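 note: fluorescence read at 667 nm with signal to noise per printed feature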
# [11] = ATP-based viability of Huh7 replicon cells – cell-based, CellTiter-Glo luminescence, basal, 48 h, cytotoxicity control for HCV replication inhibitor project, primary screen (AID 1143); details: higher = more signal, called active from +8 up or from −8 down;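 note: Huh7 hepatoma cells carrying a hepatitis C replication reporter with no stimulus; test concentration not given here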
# [12] = Pseudomonas biofilm growth suppression – PAO1 strain, BacTiter-Glo luminescence, LB-PBS, primary screen (AID 1144); details: P. aeruginosa PAO1 biofilm, 12 h, higher = more signal
# [13] = basal CRE-LacZ reporter activity in PC12 – cell-based, unstimulated, primary screen (AID 1145); details: no forskolin, luminescence, 4.5 h, higher = more signal, called active from +8 up or from −8 down
# [14] = forskolin-driven CRE-LacZ activity in PC12 – cell-based, CRE-LacZ reporter, forskolin-stimulated, primary screen (AID 1146); details: luminescence, 4.5 h, higher = more signal, called active from +8 up or from −8 down;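 note: PC12 cells with 6xCRE LacZ reporter stimulated by forskolin 10 µM; beta-galactosidase reporter signal reflecting CREB driven transcription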
# [15] = target: Streptavidin (Streptomyces avidinii) (UniProt P22629); assay: compounds binding control protein streptavidin – biophysical, small-molecule microarray, 635/667 nm fluorescence, artefact control for SMM compound annotation, primary screen (AID 1147); details: higher = more signal;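 note: signal reflects streptavidin binding to arrayed compounds as a control protein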
# [16] = probe aInhba binding on compound microarray – biochemical, small-molecule microarray, 635/667 nm fluorescence, primary screen (AID 1148); details: higher = more signal;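 note: score merges 667nm spot fluorescence with signal-to-noise for antibody binding to printed compounds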
# Torsin-1A (Homo sapiens) [17] = target: Torsin-1A (Homo sapiens) (UniProt O14656); assay: TOR1A wild-type binding on microarray – cell lysate, small-molecule microarray, lysate, 635/667 nm, primary screen (AID 1149); details: COS7 hTOR1A-WT lysate, 635 nm fluorescence, higher = more signal
# Torsin-1A (Homo sapiens) [18] = target: Torsin-1A (Homo sapiens) (UniProt O14656); assay: torsin A mutant lysate binding on microarrays – cell lysate, small-molecule microarray, COS7 lysate, 635/667 nm fluorescence, primary screen (AID 1150); details: COS7 hTOR1A mutant lysate, 635 nm fluorescence, higher = more signal;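 note: score pools 667 nm emission and signal to noise measuring lysate protein binding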
# [19] = system: Sonic hedgehog protein (Shh); assay: Sonic hedgehog microarray binding compounds – biochemical, small-molecule microarray, 635/667 nm fluorescence, primary screen (AID 1151); details: 635 nm fluorescence, higher = more signal;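 note: Shh protein binding to compounds spotted on small-molecule microarray slides; score combines spot fluorescence intensity with signal-to-noise across triplicate slides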
# Sequence of Torsin-1A (Homo sapiens) (O14656 whole entry, looked up): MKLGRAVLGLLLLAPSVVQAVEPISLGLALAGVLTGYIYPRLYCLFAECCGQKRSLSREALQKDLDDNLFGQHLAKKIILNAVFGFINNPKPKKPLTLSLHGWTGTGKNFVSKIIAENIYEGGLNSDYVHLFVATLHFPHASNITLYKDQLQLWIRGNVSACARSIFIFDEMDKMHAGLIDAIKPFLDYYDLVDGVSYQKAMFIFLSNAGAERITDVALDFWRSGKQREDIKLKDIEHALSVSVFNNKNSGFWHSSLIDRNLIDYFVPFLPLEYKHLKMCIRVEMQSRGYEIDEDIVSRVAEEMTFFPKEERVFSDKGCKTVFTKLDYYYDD
# Sequence of Luciferin 4-monooxygenase (Photinus pyralis) (P08659 whole entry, looked up): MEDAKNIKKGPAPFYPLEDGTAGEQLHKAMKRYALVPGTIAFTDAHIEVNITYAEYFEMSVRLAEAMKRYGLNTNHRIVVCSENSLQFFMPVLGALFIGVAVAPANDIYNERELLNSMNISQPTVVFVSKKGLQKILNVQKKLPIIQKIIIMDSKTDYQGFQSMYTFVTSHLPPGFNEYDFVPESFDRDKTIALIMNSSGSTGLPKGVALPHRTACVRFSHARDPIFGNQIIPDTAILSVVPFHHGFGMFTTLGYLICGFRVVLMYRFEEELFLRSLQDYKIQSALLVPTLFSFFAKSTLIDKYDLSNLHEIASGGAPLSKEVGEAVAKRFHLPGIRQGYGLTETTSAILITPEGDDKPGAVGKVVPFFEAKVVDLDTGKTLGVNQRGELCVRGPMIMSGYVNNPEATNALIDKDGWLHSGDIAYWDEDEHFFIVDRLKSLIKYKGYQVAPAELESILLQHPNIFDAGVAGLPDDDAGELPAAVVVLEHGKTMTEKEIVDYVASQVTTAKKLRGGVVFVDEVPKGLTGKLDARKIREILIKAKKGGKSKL
# Sequence of Follistatin (Homo sapiens) (P19883 whole entry, looked up): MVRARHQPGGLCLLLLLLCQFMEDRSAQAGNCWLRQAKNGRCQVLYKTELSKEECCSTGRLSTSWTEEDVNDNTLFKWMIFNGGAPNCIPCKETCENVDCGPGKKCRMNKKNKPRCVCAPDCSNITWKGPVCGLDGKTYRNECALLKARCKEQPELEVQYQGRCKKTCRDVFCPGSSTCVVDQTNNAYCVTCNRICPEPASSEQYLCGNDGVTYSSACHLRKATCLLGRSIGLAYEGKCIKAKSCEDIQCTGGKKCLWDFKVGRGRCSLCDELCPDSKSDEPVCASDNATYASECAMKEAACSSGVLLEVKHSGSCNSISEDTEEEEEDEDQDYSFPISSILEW
# Sequence of Fibroblast growth factor 2 (Homo sapiens) (P09038 whole entry, looked up): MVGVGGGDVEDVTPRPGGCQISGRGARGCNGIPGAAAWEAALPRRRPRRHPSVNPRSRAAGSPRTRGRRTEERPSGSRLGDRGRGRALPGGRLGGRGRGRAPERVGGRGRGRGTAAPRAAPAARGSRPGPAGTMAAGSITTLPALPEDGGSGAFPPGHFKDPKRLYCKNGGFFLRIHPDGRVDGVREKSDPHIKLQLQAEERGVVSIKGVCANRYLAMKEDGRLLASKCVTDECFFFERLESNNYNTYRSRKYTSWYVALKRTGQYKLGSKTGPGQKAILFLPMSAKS
# Sequence of Focal adhesion kinase 1 (Homo sapiens) (Q05397 whole entry, looked up): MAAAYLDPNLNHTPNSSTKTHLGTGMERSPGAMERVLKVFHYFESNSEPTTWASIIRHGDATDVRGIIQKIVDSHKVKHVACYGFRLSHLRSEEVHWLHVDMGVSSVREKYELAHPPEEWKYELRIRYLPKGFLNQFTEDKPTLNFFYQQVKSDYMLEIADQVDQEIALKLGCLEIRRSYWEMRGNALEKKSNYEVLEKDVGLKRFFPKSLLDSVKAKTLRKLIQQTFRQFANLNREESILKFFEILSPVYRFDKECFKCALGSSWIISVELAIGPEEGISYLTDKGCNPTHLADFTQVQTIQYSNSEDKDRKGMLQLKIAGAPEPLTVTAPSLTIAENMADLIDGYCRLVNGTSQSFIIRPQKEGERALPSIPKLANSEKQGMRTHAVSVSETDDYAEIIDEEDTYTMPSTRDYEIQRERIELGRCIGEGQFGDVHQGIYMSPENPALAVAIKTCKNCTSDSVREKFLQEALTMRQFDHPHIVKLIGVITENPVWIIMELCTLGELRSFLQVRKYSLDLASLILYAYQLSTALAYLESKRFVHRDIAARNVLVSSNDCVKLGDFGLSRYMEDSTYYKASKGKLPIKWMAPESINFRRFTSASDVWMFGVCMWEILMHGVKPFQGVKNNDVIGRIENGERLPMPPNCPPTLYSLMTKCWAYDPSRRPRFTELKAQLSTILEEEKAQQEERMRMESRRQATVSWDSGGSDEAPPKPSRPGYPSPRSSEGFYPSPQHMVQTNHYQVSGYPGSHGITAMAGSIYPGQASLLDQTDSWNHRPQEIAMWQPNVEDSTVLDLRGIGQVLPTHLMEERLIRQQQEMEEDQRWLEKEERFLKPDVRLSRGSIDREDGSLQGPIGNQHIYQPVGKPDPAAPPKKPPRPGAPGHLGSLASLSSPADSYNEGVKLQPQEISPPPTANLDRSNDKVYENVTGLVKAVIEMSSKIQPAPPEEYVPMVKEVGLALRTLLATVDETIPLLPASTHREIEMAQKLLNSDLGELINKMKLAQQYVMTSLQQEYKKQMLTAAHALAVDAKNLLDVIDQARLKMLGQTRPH
# Sequence of Streptavidin (Streptomyces avidinii) (P22629 whole entry, looked up): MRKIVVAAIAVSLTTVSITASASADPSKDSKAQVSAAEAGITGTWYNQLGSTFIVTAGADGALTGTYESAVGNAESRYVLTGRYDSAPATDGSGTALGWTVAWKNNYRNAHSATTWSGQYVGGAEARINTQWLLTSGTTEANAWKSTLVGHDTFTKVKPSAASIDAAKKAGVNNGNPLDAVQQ
Compound,composite z-score [1],composite z-score [2],composite z-score [3],composite z-score [4],composite z-score [5],composite z-score [6],z-score [7],composite z-score (Lefty1),composite z-score [8],z-score [9],composite z-score [10],z-score [11],z-score [12],z-score [13],z-score [14],composite z-score [15],composite z-score [16],composite z-score (Torsin-1A (Homo sapiens) [17]),composite z-score (Torsin-1A (Homo sapiens) [18]),composite z-score [19]
COc1ccc(C#Cc2ccc3c(c2)[C@]2(C(=O)N3)[C@H](c3ccc(OCCO)cc3)N3[C@H](c4ccccc4)[C@H](c4ccccc4)OC(=O)[C@H]3[C@@H]2C(=O)O)cc1,0.406,1.22,0.583,0.771,1.15,0.485,-2.54,1.63,0.416,-4.63 (inactive),0.57,-5.01 (inactive),-2.48 (inactive),-0.0515 (inactive),3.52 (inactive),-0.105,0.927,0.546,1.2,1.89
COc1cc2c(cc1O)C(c1ccc(CN3CCCC3)cc1)N(Cc1ccc([N+](=O)[O-])o1)CC2 (stereo not given),0.27,-0.96,-0.537,0.121,-0.147,0.253,1,-0.606,0.522,-0.659 (inactive),-0.176,-0.192 (inactive),0.85 (inactive),0.299 (inactive),0.292 (inactive),-0.231,-0.105,0.714,0.623,-0.0987
CC[C@H](C)C(=O)O[C@H]1CC[C@]2(C)C3=C(CCC2C1(C)C)[C@]1(C)CC[C@H]([C@H](C)CCCC(C)C)[C@@]1(C)CC3 (stereo not given in full),0.226,0.666,0.122,0.367,0.538,0.35,1.15,0.721,0.0438,-1.4 (inactive),0.0143,0.15 (inactive),-0.0646 (inactive),0.947 (inactive),-1.24 (inactive),0.984,-0.292,0.214,0.339,0.613
C=CCOC(=O)[C@H]1[C@@H]2C(=O)O[C@@H](c3ccccc3)[C@@H](c3ccccc3)N2[C@@H](c2ccc(OCCOC(=O)[C@@H]3C[C@@H]4C(=O)N[C@@H](CC(C)C)C(=O)N4[C@@H]3c3ccc(O)cc3)cc2)[C@]12C(=O)Nc1ccc(I)cc12,0.785,0.935,0.443,0.761,1.08,1.89,-0.946,0.677,0.902,-2.13 (inactive),0.15,-0.901 (inactive),-1.3 (inactive),0.281 (inactive),0.318 (inactive),0.149,-0.0791,0.637,1.22,1.91
O=C1N(CCS(=O)(=O)c2ccccc2)c2ccccc2[C@@H]2OC(c3ccc(OCCCO)cc3)=N[C@]12CCS(=O)(=O)c1ccccc1,0.7,1.2,0.575,0.922,1.38,1.5,-1.59,0.553,0.465,-3.78 (inactive),0.277,-1.35 (inactive),0.647 (inactive),2.41 (inactive),0.103 (inactive),1.12,0.103,0.741,1.43,1.3
C=CC[C@@]1(C(=O)N(C)C)N=C(c2ccc(OCCCO)cc2)O[C@@H]1c1ccccc1,2.63,1.24,0.356,0.3,0.0236,0.298,-0.324,-0.68,1.02,0.213 (inactive),0.919,-1.45 (inactive),0.442 (inactive),0.652 (inactive),0.535 (inactive),-0.232,0.496,0.986,0.571,-0.0763
C=CCOC(=O)[C@H]1[C@@H]2C(=O)O[C@@H](c3ccccc3)[C@@H](c3ccccc3)N2[C@@H](c2ccc(OCCOC(=O)[C@@H]3C[C@@H]4C(=O)N[C@@H](Cc5ccccc5)C(=O)N4[C@@H]3c3ccc(O)cc3)cc2)[C@]12C(=O)Nc1ccccc12,1.78,1.19,1.53,0.911,1.32,1.33,-1.15,0.948,1.2,-0.497 (inactive),0.5,0.247 (inactive),-0.661 (inactive),0.679 (inactive),-0.158 (inactive),0.537,-0.0762,0.83,0.8,1.03
CC(C)(C)N1CC=CC23O[C@@H]4/C=C\CCCOC(=O)C4[C@H]2C(=O)N(CCCCCCO)[C@@H]3C1=O (stereo not given in full),3.08,-0.444,-0.639,-1.01,-0.93,-0.502,1.2,-1.11,0.0119,-0.854 (inactive),-0.731,-0.0711 (inactive),-1.95 (inactive),-0.224 (inactive),-0.739 (inactive),-1,-0.0719,0.467,0.488,-0.22
COc1ccc([Si](C)(C)[C@H]2[C@H](CCO)O[C@@]3(C(=O)N(Cc4ccc(N5CCOC5=O)cc4)c4ccccc43)[C@@H]2C)cc1,0.965,0.516,0.5,0.45,-0.11,-0.271,0.533,0.263,0.433,-0.605 (inactive),-0.159,-3.29 (inactive),-0.232 (inactive),2.2 (inactive),-2.06 (inactive),0.346,-0.0791,0.216,0.0362,0.397
